From PubChem
Only some compounds are listed: those with a hit (about 0.55% of all), similar ones and a draw of the others.
TRPV1 ag – HTS Assay for Compounds that Act as Agonists of the Vanilloid Receptor 1. Transient receptor potential cation channel subfamily V member 1 (Homo sapiens), Q8NER1. 320,000 tested, 0.19% active. TRPV1-expressing cells, Fluo-8 calcium influx, agonist mode. activation, % at 8.33 µM; in the data active = activation above about 80%; inconclusive = between about 30% and that limit; note: 0% is about no effect
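Fluo-8 calcium influx in TRPV1-expressing cells, kinetic read (ex 480/em 520 nm). Compound added and read 3 min for agonist activity, followed by capsaicin at EC20 final and 2 min further read for enhancement.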
IMPase Li cell – qHTS Assay for Identifying the Cell-Membrane Permeable IMPase Inhibitors: Potentiation with Lithium | 210,000 tested, 0.35% active | CHO-M1 cells, IP1 TR-FRET (IP-One), carbachol + lithium | Potency, µM (series often up to 59.4 µM), inactives show top-dose activity, negative = IMPase inhibition, hits mostly inhibitors;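 note: IP1 builds up when IMPase is blocked and the TR-FRET signal falls; potency is the fitted concentration of half-maximal effect; plate controls were basal vehicle for no effect and high inhibitor control for full effect; nearly all actives have a fitted effect of over 50% in size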
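CHO-M1, 2000 cells/well, 16–30 h culture; cpd + low Li+, 30 min 37C; lysis with d2-IP1/Eu-anti-IP1 Ab, 10 min RT; TR-FRET 665/620 ratio and 620 channel; AC50 via Hill.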
TRPV1 potentiator – HTS Assay for Compounds that Act as Potentiators of the Vanilloid Receptor 1; potentiation, % at 8.33 µM; TRPV1-expressing cells, Fluo-8 calcium influx, capsaicin EC20 potentiation; Transient receptor potential cation channel subfamily V member 1 (Homo sapiens), Q8NER1; 320,000 tested, 0.02% active; AID 540277, 2011; in the data active = potentiation above about 80%; inconclusive = between about 30% and that limit; note: 0% is about no effect
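Fluo-8 calcium influx in TRPV1-expressing cells, kinetic read (ex 480/em 520 nm). Compound added and read 3 min for agonist activity, followed by capsaicin at EC20 final and 2 min further read for enhancement.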
AT treatment – qHTS Assay for Identifying a Potential Treatment of Ataxia-Telangiectasia | F2112 A-T fibroblasts, KAP-1 phosphorylation AlphaLISA; neocarzinostatin DNA damage 30 min before lysis | 320,000 tested, 0.19% active | Potency, µM (highest dose often 57.5 µM), without a hit: at the top dose activation, actives largely listed as activators; note: potency is the fitted concentration of half-maximal effect; % of control where 0% means no effect; nearly all actives have a fitted effect of over 45% in size
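ATM-like activity read as KAP-1 phosphorylation via AlphaLISA donor/acceptor antibody pairs after lysis and 6 hr at 25C. Cells were ATM-null patient fibroblasts (F2112, hTERT), dosed 60 min, then exposed to the DSB inducer NCS for 30 min.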
The depositor's hits bear a star; ? = inconclusive; . = not tested or not shown; [ ] = remark or other dose. Unless noted, calls come from the whole dose curve; as a rule, active = well fitted curve in the direction sought with a large enough effect; inconclusive = small, poorly fitted or top-dose-only effect, or another doubt; inactive = no such curve, though single readings can be large; an effect the other way counts as inactive or inconclusive.

SMILES	TRPV1 ag	IMPase Li cell	TRPV1 potentiator	AT treatment
CCCCNc1c(-c2ccc(SC3CCCCC3)cc2)nc2ccccn12	?	.	-6	?
COc1cc(/C=N\NC(=O)C2COc3ccccc3O2)cc(OC)c1O (centres undefined)	88*	.	2	12%
O=S(=O)(NCCN1CCCC1)c1ccc(Br)cc1	0	.	-1	1%
C/C(=N/NC(N)=S)c1cc2ccc(O)cc2oc1=O	.	.	.	3%
NC(=O)C[C@H](N)C(N)=O	.	7%	.	.
COC(=O)c1ccc2nc(-c3ccc(S(C)(=O)=O)cc3)cn2c1	-5	11µM*	?	-2%
O[N+]1=CC=CCC1=S.On1ccccc1=S.[Zn]	.	16%	.	.
CC=C1C2C=C(C)CC1(N)c1ccc(=O)[nH]c1C2 (centres undefined)	.	10%	.	.
O=C(O)[C@@H]1[C@@H]2C[C@H]([C@@H](Br)[C@H]2N2C(=O)CCC2=O)[C@@H]1C(=O)O	.	6%	.	.
COc1ccc(CCNC(=O)CSc2nc(N)c(C#N)c(-c3cccs3)c2C#N)cc1OC	6	28µM*	0	5%
CN(N=O)c1ccc(/C=C\c2ccnc3ccccc23)cc1	.	4%	.	.
COC(=O)c1ccc(C2C(C(=O)c3cc4ccccc4o3)=C(O)C(=O)N2CCCN(C)C)cc1 (centres undefined)	-2	?	8	4%
CCOC(=O)N1CCN(c2nc(N(c3ccccc3)c3ccccc3)nc(-n3ccnc3)n2)CC1	?	.	-14	10µM*
O=C(c1cc(-c2ccc(Cl)cc2)n(-c2ccc(Cl)cc2)n1)N1CCOCC1	?	16%[38.3 µM]	-16	2%
Nc1[nH]c(=S)[nH]c(=O)c1N=Nc1c(Br)cc(S(N)(=O)=O)cc1Br	.	-15%	.	.
Cc1cc(Nc2ccccc2)n2nc(C)c(-c3ccccc3)c2n1	1	.	?	28µM*
O=C(OCC(=O)N(Cc1ccccc1)Cc1ccccc1)c1ccccc1NCCO	-2	.	15	22µM*
CCCCn1c(SCC(=O)NC(C)CC)nc2ccc(N3CCOCC3)cc2c1=O (centres undefined)	-3	11µM*	2	1%
Oc1ccc(N=Nc2ccc3c(c2)OCO3)c2ccccc12	3	.	6	10µM*
O=C(Cc1ccc(Cl)cc1)N1CCN(c2ccccc2)CC1	1	.	-13	22µM*
COc1cc2c(c(O)c1OC)-c1c(cc(OC)c(OC)c1OC)C[C@@H](C)[C@@H](C)C2	28	.	-5	20µM*
C=CCn1c(=S)[nH]c2scc(-c3cccs3)c2c1=O	6	11µM*	16	1%
Cc1cc(C)cc(NC(=O)/C=C/c2ccc([N+](=O)[O-])s2)c1	3	9%	-3	-1%
Cc1cccc(N2CCN(C(=O)N3CCOCC3)CC2)c1C	9	7%	-7	5%
O=c1oc2cc(O)ccc2cc1S(=O)(=O)c1ccccc1	0	.	26	?
SMILES	TRPV1 ag	IMPase Li cell	TRPV1 potentiator	AT treatment
Cc1cc2ncn(CC(=O)O)c2cc1C	.	-2%	.	.
O=C(Nc1cccc2cccnc12)[C@@H]1[C@@H](C(=O)O)[C@H]2CC[C@@H]1O2	.	-3%	.	.
CCOC(=O)[C@]1(CC(=O)O)CCCC1=O	.	-3%	.	.
C#CCOCCOCCOCCNc1nc(N2CCN(C(=O)[C@H](CCC(=O)O)n3cc(C(N)Cc4ccc(O)cc4)nn3)CC2)nc(N2CCN(C(=O)[C@H](CCCCN)n3cc(C(N)[C@H](C)CC)nn3)CC2)n1 (some centres undefined)	5	.	-6	40µM*
Cc1oc2c(c(C)cc3oc(=O)c(CC(=O)NCCC(=O)O)c(C)c32)c1C	-5	.	5	-4%
CC(Sc1cnc2ccccc2n1)C(=O)O (centres undefined)	-5	13µM*	12	4%
O=C(Nc1nnc(C(F)(F)F)s1)c1ccc(Br)s1	9	-2%	2	2%
O=[N+]([O-])c1ccc(C2=Nn3c(nnc3-c3ccc(Cl)cc3)SC2)o1	.	13%	.	.
O=C(CNc1cccc(C(F)(F)F)c1)N/N=C/C1CCCCC1	97*	13%	-30	-1%
CN1CC(O)C2=CC(=O)C(=O)C=C21 (centres undefined)	.	7%	.	.
NS(=O)(=O)c1ccc(NC(=O)/C=C/c2cccs2)cc1	?	.	-20	18%
COC(=O)c1c(NC(=O)C(=O)N2CCOCC2)sc2c1CCCC2	87*	.	-27	5%
FC(F)(F)c1nnc2c(Sc3ccc(Cl)cc3)nc3ccccc3n12	-3	18µM*	-7	12%
Cc1cc2nc3ccc(=[N+](C)C)cc-3sc2cc1N	-8	.	6	16µM*
CCCCS(=O)(=O)N1CCc2nc(-c3ccc(OC)cc3C)c3c(c2C1)CO[C@@H](c1ccccc1)C3	.	9%	.	.
c1ccc2c(c1)oc1c(Nc3ccc(CN4CCOCC4)cc3)ncnc12	84*	8%[38.3 µM]	-8	-13%
COc1ccccc1-c1nn2c(C3COc4ccccc4O3)nnc2s1 (centres undefined)	15	32µM*	-2	.
CC(=O)c1cccc(NC(=S)NCc2ccccc2)c1	?	.	1	19%
CC(=O)C1(C)CC2=C(CCCC2(C)C)CC1C (centres undefined)	.	-6%	.	.
CCCC1(c2ccccc2)NC(=O)N(CC(=O)Nc2sc(-c3ccccc3)cc2C(=O)OCC)C1=O (centres undefined)	2	2.8µM*	-20	2%
O=C(O)c1nnsc1-c1ccc(-c2snnc2C(=O)O)cc1	.	-1%	.	.
O=C1/C(=C/c2cccc([N+](=O)[O-])c2)CCc2ccccc21	5	5%	20	21%
Cc1ccc(CCNC(=O)C2CC(c3cccc(F)c3)=NO2)cc1 (centres undefined)	-4	.	-15	14µM*
CCCOc1ccc(/C(O)=C2/C(=O)C(=O)N(CCOC)C2c2cccnc2)cc1 (centres undefined)	2	11µM*	-1	.
O=C(O)Cn1c(SCCOc2ccccc2)nc2ccccc21	-2	-16%[38.3 µM]	-9	.
SMILES	TRPV1 ag	IMPase Li cell	TRPV1 potentiator	AT treatment
O=[N+]([O-])c1ccc2c(N=Nc3ccc4ccccc4c3O)c(O)cc(S(=O)(=O)O)c2c1	.	8%	.	.
Cc1ccc(C(=O)Nc2ccc(SC(F)F)cc2)s1	86*	4%	-13	7%
CC(C)(CCc1nc2ccccc2[nH]1)C(=O)O	.	5%	.	.
c1ccc(C(c2cccc3c2ccc2ccccc23)[C@H](c2ccccc2)c2cccc3c2ccc2ccccc23)cc1 (some centres undefined)	.	3%	.	.
Cn1c(=S)[nH]c2scc(-c3cccs3)c2c1=O	0	?	-3	2%
CCOC(=O)c1c(-c2cccs2)csc1NC(=O)CCCC(=O)O	5	10µM*	0	8%
